# Laboratory results reported in the supplement of paper PMC8728848.
# Only a selection was taken, and the strongest signals are over-represented in it overall.
# Experiments:
# Assay in all cases: glycan array binding signal (z-score within array); higher = stronger binding
# Settings in all cases: glycan notation: IUPAC condensed, linker removed
# [1] = biological target: Neu5Ac(a2-3)Gal(b1-3)[Neu5Ac(a2-6)]GalNAc
# Method in brief: (§1)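 From the Consortium for Functional Glycomics database, 3228 arrays were curated, keeping only those whose protein sequence was available. Binding is given as a within-array Z-score averaged across arrays sharing a protein sequence and across linkers. Negative Z-scores can be read as non-binding.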
# [2] = biological target: Neu5Ac(a2-3)Gal(b1-4)GlcNAc(b1-2)Man(a1-3)[Neu5Ac(a2-3)Gal(b1-4)GlcNAc(b1-2)Man(a1-6)]Man(b1-4)GlcNAc(b1-4)GlcNAc
# Method in brief: as §1
# [3] = biological target: Neu5Ac(a2-3)Gal(b1-4)GlcNAc(b1-3)Gal
# Method in brief: as §1
# [4] = biological target: Neu5Ac(a2-3)Gal(b1-4)[Fuc(a1-3)]GlcNAc
# Method in brief: as §1
# [5] = biological target: Neu5Ac(a2-3)Gal(b1-4)[Fuc(a1-3)]GlcNAc(b1-3)Gal(b1-4)[Fuc(a1-3)]GlcNAc(b1-3)Gal(b1-4)[Fuc(a1-3)]GlcNAc
# Method in brief: as §1
# [6] = biological target: Neu5Ac(a2-6)Gal(b1-4)GlcNAc(b1-2)Man(a1-3)[GlcNAc(b1-2)Man(a1-6)]Man(b1-4)GlcNAc(b1-4)GlcNAc
# Method in brief: as §1
# [7] = biological target: Neu5Ac(a2-6)Gal(b1-4)GlcNAc(b1-2)Man(a1-3)[Neu5Ac(a2-3)Gal(b1-4)GlcNAc(b1-2)Man(a1-6)]Man(b1-4)GlcNAc(b1-4)GlcNAc
# Method in brief: as §1
# [8] = biological target: Neu5Ac(a2-6)Gal(b1-4)GlcNAc(b1-2)Man(a1-6)[GlcNAc(b1-2)Man(a1-3)]Man(b1-4)GlcNAc(b1-4)GlcNAc
# Method in brief: as §1
# [9] = biological target: Neu5Ac(a2-6)Gal(b1-4)GlcNAc(b1-2)[Neu5Ac(a2-6)Gal(b1-4)GlcNAc(b1-4)]Man(a1-3)[GlcNAc(b1-4)][Neu5Ac(a2-6)Gal(b1-4)GlcNAc(b1-2)[Neu5Ac(a2-6)Gal(b1-4)GlcNAc(b1-6)]Man(a1-6)]Man(b1-4)GlcNAc(b1-4)GlcNAc
# Method in brief: as §1
# [10] = biological target: Neu5Ac(a2-6)Gal(b1-4)GlcNAc(b1-2)[Neu5Ac(a2-6)Gal(b1-4)GlcNAc(b1-6)]Man(a1-6)[Neu5Ac(a2-6)Gal(b1-4)GlcNAc(b1-2)Man(a1-3)][GlcNAc(b1-4)]Man(b1-4)GlcNAc(b1-4)GlcNAc
# Method in brief: as §1
# [11] = biological target: Neu5Ac(a2-6)Gal(b1-4)GlcNAc(b1-3)Gal(b1-4)[Fuc(a1-3)]GlcNAc(b1-3)Gal(b1-4)[Fuc(a1-3)]GlcNAc
# Method in brief: as §1
# [12] = biological target: Neu5Ac(a2-6)Gal(b1-4)GlcNAc(b1-6)GalNAc
# Method in brief: as §1
# [13] = biological target: Neu5Ac(a2-6)Gal(b1-4)GlcNAc(b1-6)[Gal(b1-3)GlcNAc(b1-3)]Gal(b1-4)Glc
# Method in brief: as §1
# [14] = biological target: Neu5Gc(a2-8)Neu5Ac(a2-3)Gal(b1-4)GlcNAc
# Method in brief: as §1
binder,measurement,setting,value
"Endo180d1-D4 (Homo sapiens), Q9UBG0 (protein) MGPGRPAPAPWPRHLLRCVLLLGCLHLGRPGAPGDAALPEPNVFLIFSHGLQGCLEAQGGQVRVTPACNTSLPAQRWKWVSRNRLFNLGTMQCLGTGWPGTNTTASLGMYECDREALNLRWHCRTLGDQLSLLLGARTSNISKPGTLERGDQTRSGQWRIYGSEEDLCALPYHEVYTIQGNSHGKPCTIPFKYDNQWFHGCTSTGREDGHLWCATTQDYGKDERWGFCPIKSNDCETFWDKDQLTDSCYQFNFQSTLSWREAWASCEQQGADLLSITEIHEQTYINGLLTGYSSTLWIGLNDLDTSGGWQWSDNSPLKYLNWESDQPDNPSEENCGVIRTESSGGWQNRDCSIALPYVCKKKPNATAEPTPPDRWANVKVECEPSWQPFQGHCYRLQAEKRSWQESKKACLRGGGDLVSIHSMAELEFITKQIKQEVEELWIGLNDLKLQMNFEWSDGSLVSFTHWHPFEPNNFRDSLEDCVTIWGPEGRWNDSPCNQSLPSICKKAGQLSQGAAEEDHGCRKGWTWHSPSCYWLGEDQVTYSEARRLCTDHGSQLVTITNRFEQAFVSSLIYNWEGEYFWTALQDLNSTGSFFWLSGDEVMYTHWNRDQPGYSRGGCVALATGSAMGLWEVKNCTSFRARYICRQSLGTPVTPELPGPDPTPSLTGSCPQGWASDTKLRYCYKVFSSERLQDKKSWVQAQGACQELGAQLLSLASYEEEHFVANMLNKIFGESEPEIHEQHWFWIGLNRRDPRGGQSWRWSDGVGFSYHNFDRSRHDDDDIRGCAVLDLASLQWVAMQCDTQLDWICKIPRGTDVREPDDSPQGRREWLRFQEAEYKFFEHHSTWAQAQRICTWFQAELTSVHSQAELDFLSHNLQKFSRAQEQHWWIGLHTSESDGRFRWTDGSIINFISWAPGKPRPVGKDKKCVYMTASREDWGDQRCLTALPYICKRSNVTKETQPPDLPTTALGGCPSDWIQFLNKCFQVQGQEPQSRVKWSEAQFSCEQQEAQLVTITNPLEQAFITASLPNVTFDLWIGLHASQRDFQWVEQEPLMYANWAPGEPSGPSPAPSGNKPTSCAVVLHSPSAHFTGRWDDRSCTEETHGFICQKGTDPSLSPSPAALPPAPGTELSYLNGTFRLLQKPLRWHDALLLCESHNASLAYVPDPYTQAFLTQAARGLRTPLWIGLAGEEGSRRYSWVSEEPLNYVGWQDGEPQQPGGCTYVDVDGAWRTTSCDTKLQGAVCGVSSGPPPPRRISYHGSCPQGLADSAWIPFREHCYSFHMELLLGHKEARQRCQRAGGAVLSILDEMENVFVWEHLQSYEGQSRGAWLGMNFNPKGGTLVWQDNTAVNYSNWGPPGLGPSMLSHNSCYWIQSNSGLWRPGACTNITMGVVCKLPRAEQSSFSPSALPENPAALVVVLMAVLLLLALLTAALILYRRRQSIERGAFEGARYSRSSSSPTEATEKNILVSDMEMNEQQE",glycan array binding signal (z-score),[1],-0.517
same,glycan array binding signal (z-score),[2],-0.688
same,glycan array binding signal (z-score),[3],0.249
same,glycan array binding signal (z-score),[4],-0.083
same,glycan array binding signal (z-score),[5],-0.132
same,glycan array binding signal (z-score),[6],3.38
same,glycan array binding signal (z-score),[7],0.363
same,glycan array binding signal (z-score),[8],-0.485
same,glycan array binding signal (z-score),[9],-0.277
same,glycan array binding signal (z-score),[10],2.92
same,glycan array binding signal (z-score),[11],2.78
same,glycan array binding signal (z-score),[12],0.474
same,glycan array binding signal (z-score),[13],-0.046
same,glycan array binding signal (z-score),[14],-0.032
